PubChem BioAssay AID1159580 (chemical genetic matrix, 2015)
Screen size: about 5,500 compounds; about 2,000 (36%) were called active. Roughly 18% stayed inconclusive and do not appear here. No stated cut-off is given here; in the data, active means normalized growth mostly below about 0.91 (no sharp cut-off); inconclusive means no clear call, values can overlap the other calls; inactive means mostly above about 0.92. The list shows a part of the results.

Assay: chemical genetic growth profiling, strain panel (AID 1159580);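 further: tested at 20 µM; growth read once vehicle control cultures reached saturation at 30 °C; 1 = growth at the plate median or of vehicle wells; lower values mean less growth of the strain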
Settings: S. cerevisiae deletion strains, growth OD
[1] = locus YAL040C, strain CLN3, hits give low values
[2] = locus YCL061C, strain MRC1 (second series), hits give low values
[3] = locus YDR363W, strain ESC2, hits give low values
[4] = locus YER002W, strain NOP16, hits give low values
[5] = locus YMR307W, strain GAS1, hits give low values
[6] = locus YNL175C, strain NOP13, hits give low values
[7] = locus YNL197C, strain WHI3, hits give low values
[8] = locus YNL224C, strain SQS1, hits give low values
[9] = locus YOR083W, strain WHI5 (second series), hits give low values
[10] = locus YPL055C, strain LGE1, hits give low values
[11] = locus YAL013W, strain DEP1, hits give low values
[12] = locus YBR229C, strain ROT2, hits give low values
[13] = locus YDL101C, strain DUN1, hits give low values
[14] = locus YEL061C, strain CIN8, hits give low values
[15] = locus YGR078C, strain PAC10, hits give low values
[16] = locus YGR229C, strain SMI1, hits give low values
[17] = locus YHR030C, strain SLT2, hits give low values
[18] = locus YJL187C, strain SWE1, hits give low values
[19] = locus YJR043C, strain POL32, hits give low values
[20] = locus YKL190W, strain CNB1, hits give low values
[21] = locus YLR039C, strain RIC1, hits give low values
[22] = locus YLR262C, strain YPT6, hits give low values
[23] = locus YMR263W, strain SAP30, hits give low values
[24] = locus YNL153C, strain GIM3, hits give low values
[25] = locus YPL241C, strain CIN2, hits give low values
[26] = locus YDR150W, strain NUM1, hits give low values
[27] = locus YNL322C, strain KRE1, hits give low values

Measured: normalized growth

Nc1nc2ccc(Cl)cc2c2nc(-c3ccco3)nn12
active: [1] 0.734 | [4] 0.74 | locus YNL128W, strain TEP1, hits give low values 0.632 | [6] 0.664 | [7] 0.81 | [8] 0.729 | [9] 0.473
inactive: [2] 0.988 | [3] 0.926 | [5] 0.969 | [10] 0.909

CC(=O)O[C@@](C)(CCC=C(C)C)C1CC=C(C)CC1 (stereo not given in full)
inactive: [11] 1.02 | locus YAL021C, strain ccr4, hits give low values 1.01 | locus YAL026C, strain drs2, hits give low values 0.989 | locus YAL030W, strain snc1, hits give low values 0.987 | locus YBL061C, strain skt5, hits give low values 0.979 | locus YBR009C, strain hhf1, hits give low values 1.01 | locus YBR021W, strain FUR4, hits give low values 1.03 | locus YBR023C, strain chs3, hits give low values 0.986 | locus YBR171W, strain sec66, hits give low values 0.981 | [12] 1.02 | locus YBR231C, strain swc5, hits give low values 0.996 | locus YBR279W, strain paf1, hits give low values 0.987 | locus YCL011C, strain gbp2, hits give low values 0.983 | locus YCL016C, strain dcc1, hits give low values 0.996 | locus YCL029C, strain bik1, hits give low values 0.992 | locus YCL069W, strain vba3, hits give low values 0.983 | locus YCR088W, strain abp1, hits give low values 0.983 | locus YDL005C, strain med2, hits give low values 0.978 | locus YDL035C, strain GPR1, hits give low values 1.01 | locus YDL040C, strain nat1, hits give low values 0.988 | locus YDL074C, strain BRE1, hits give low values 1.03 | [13] 1.03 | locus YDL185W, strain tfp1, hits give low values 0.988 | locus YDL192W, strain arf1, hits give low values 1 | locus YDR001C, strain nth1, hits give low values 0.991 | locus YDR069C, strain doa4, hits give low values 0.966 | locus YDR101C, strain arx1, hits give low values 0.97 | locus YDR137W, strain rgp1, hits give low values 0.976 | locus YDR159W, strain sac3, hits give low values 0.982 | locus YDR162C, strain NBP2, hits give low values 1.05 | locus YDR195W, strain ref2 0.982 | locus YDR297W, strain sur2, hits give low values 0.974 | locus YDR318W, strain mcm21, hits give low values 0.997 | locus YDR334W, strain swr1, hits give low values 0.985 | locus YDR335W, strain msn5, hits give low values 0.986 | locus YDR388W, hits give low values 0.994 | locus YDR392W, strain spt3, hits give low values 0.973 | locus YDR502C, strain sam2, hits give low values 0.978 | locus YEL003W, strain gim4, hits give low values 0.993 | locus YEL037C, strain rad23, hits give low values 0.991 | locus YEL061C, strain CIN8 (second series), hits give low values 0.978 | [14] 1.02 | locus YER015W, strain faa2, hits give low values 0.994 | locus YER016W, strain bim1, hits give low values 0.992 | locus YER110C, hits give low values 0.985 | locus YER111C, strain swi4, hits give low values 0.981 | locus YER155C, strain BEM2 (second series), hits give low values 1.01 | locus YER155C, strain BEM2, hits give low values 1.02 | locus YER167W, strain BCK2, hits give low values 1 | locus YFR010W, strain ubp6, hits give low values 0.973 | locus YGL078C, strain dbp3, hits give low values 0.995 | locus YGL086W, strain mad1, hits give low values 0.991 | locus YGL167C, strain pmr1, hits give low values 0.991 | locus YGL173C, strain kem1, hits give low values 0.984 | locus YGL227W, strain vid30, hits give low values 0.986 | locus YGL240W, strain doc1, hits give low values 0.992 | locus YGL248W, strain PDE1, hits give low values 1.05 | locus YGL253W, strain hxk2, hits give low values 0.987 | [15] 1.05 | locus YGR135W, strain pre9, hits give low values 1.02 | [16] 0.998 | locus YGR252W, strain gcn5, hits give low values 1.01 | locus YHR013C, strain ard1, hits give low values 1 | locus YHR027C, strain rpn1, hits give low values 0.983 | [17] 1.02 | locus YHR079C, strain IRE1 (second series), hits give low values 0.985 | locus YHR094C, strain hxt1, hits give low values 1 | locus YHR129C, strain ARP1, hits give low values 1.02 | locus YHR142W, strain chs7, hits give low values 0.999 | locus YHR200W, strain rpn10, hits give low values 0.992 | locus YIL066C, strain RNR3, hits give low values 1.04 | locus YIL073C, strain SPO22, hits give low values 1 | locus YIL125W, strain kgd1, hits give low values 1 | locus YIR030C, strain dcg1, hits give low values 0.992 | locus YJL092W, strain hpr5, hits give low values 0.988 | locus YJL095W, strain BCK1 (second series), hits give low values 0.998 | locus YJL095W, strain BCK1, hits give low values 1.06 | locus YJL115W, strain asf1, hits give low values 0.989 | locus YJL129C, strain trk1, hits give low values 0.981 | locus YJL134W, strain LCB3, hits give low values 1.01 | locus YJL154C, strain vps35, hits give low values 0.984 | locus YJL164C, strain tpk1, hits give low values 0.994 | locus YJL166W, strain qcr8, hits give low values 0.983 | locus YJL168C, strain set2, hits give low values 0.999 | locus YJL187C, strain SWE1 (second series), hits give low values 1.04 | [18] 0.991 | [19] 1.04 | locus YKL009W, strain mrt4, hits give low values 0.962 | locus YKL068W, hits give low values 0.997 | locus YKL085W, strain MDH1 (second series), hits give low values 0.994 | locus YKL085W, strain MDH1, hits give low values 0.994 | locus YKL160W, strain elf1, hits give low values 0.993 | [20] 1.01 | locus YKR001C, strain vps1, hits give low values 0.987 | locus YKR026C, strain gcn3, hits give low values 0.99 | locus YKR091W, strain srl3, hits give low values 0.982 | locus YLL001W, strain dnm1, hits give low values 0.993 | locus YLL026W, hits give low values 0.985 | locus YLL041C, strain sdh2, hits give low values 1.01 | locus YLR027C, strain aat2, hits give low values 0.985 | [21] 1.05 | locus YLR058C, strain SHM2, hits give low values 1.04 | locus YLR102C, strain apc9, hits give low values 0.986 | locus YLR221C, strain rsa3, hits give low values 0.972 | locus YLR258W, strain gsy2, hits give low values 1.01 | locus YLR262C, strain YPT6 (second series), hits give low values 0.959 | [22] 1.04 | locus YLR268W, strain sec22, hits give low values 1 | locus YLR320W, strain mms22, hits give low values 0.975 | locus YLR330W, strain CHS5, hits give low values 1.03 | locus YLR342W, strain FKS1 (second series), hits give low values 1.09 | locus YLR342W, strain FKS1, hits give low values 0.974 | locus YLR357W, strain rsc2, hits give low values 0.951 | locus YLR370C, strain arc18, hits give low values 0.983 | locus YLR371W, strain rom2, hits give low values 0.997 | locus YLR384C, strain iki3, hits give low values 0.973 | locus YLR418C, strain cdc73, hits give low values 0.988 | locus YML016C, strain PPZ1, hits give low values 1.02 | locus YML032C, strain rad52, hits give low values 1.01 | locus YML120C, strain ndi1, hits give low values 0.985 | locus YML124C, strain tub3, hits give low values 0.992 | locus YMR058W, strain fet3, hits give low values 0.995 | locus YMR078C, strain ctf18, hits give low values 0.971 | locus YMR125W, strain sto1, hits give low values 0.983 | locus YMR129W, hits give low values 1 | locus YMR205C, strain PFK2, hits give low values 0.988 | locus YMR223W, strain ubp8, hits give low values 1.04 | locus YMR231W, strain pep5, hits give low values 0.994 | [23] 1.04 | [5] 1.11 | locus YNL067W, strain RPL9B, hits give low values 1.04 | locus YNL071W, strain lat1, hits give low values 0.99 | [24] 1.04 | locus YNL209W, strain ssb2, hits give low values 0.984 | locus YNL233W, strain BNI4, hits give low values 1.04 | locus YNL248C, strain rpa49, hits give low values 0.975 | locus YNL250W, strain rad50, hits give low values 1.01 | locus YNL271C, strain bni1, hits give low values 0.998 | locus YNL298W, strain CLA4, hits give low values 0.996 | locus YNL307C, strain MCK1, hits give low values 0.996 | locus YNL322C, strain KRE1 (second series), hits give low values 0.99 | locus YNR049C, strain mso1, hits give low values 1 | locus YNR052C, strain pop2, hits give low values 0.995 | locus YOL006C, strain TOP1, hits give low values 1.14 | locus YOL012C, strain htz1 0.898 | locus YOL147C, strain pex11, hits give low values 0.984 | locus YOR001W, strain rrp6, hits give low values 0.973 | locus YOR061W, strain CKA2, hits give low values 1.03 | locus YOR069W, strain VPS5, hits give low values 1.01 | locus YOR070C, strain gyp1, hits give low values 0.982 | locus YOR080W, strain dia2, hits give low values 0.991 | locus YOR083W, strain WHI5, hits give low values 0.999 | locus YOR106W, strain vam3, hits give low values 0.975 | locus YOR136W, strain idh2, hits give low values 0.988 | locus YOR144C, strain elg1, hits give low values 0.983 | locus YOR184W, strain ser1, hits give low values 0.962 | locus YOR265W, strain rbl2, hits give low values 1 | locus YOR270C, strain vph1, hits give low values 0.915 | locus YOR290C, strain snf2, hits give low values 0.989 | locus YOR316C, strain cot1, hits give low values 1.01 | locus YPL051W, strain arl3, hits give low values 1.01 | locus YPL078C, strain atp4, hits give low values 1.02 | locus YPL106C, strain sse1, hits give low values 1 | locus YPL240C, strain hsp82, hits give low values 0.974 | [25] 1.01 | locus YPR119W, strain clb2, hits give low values 0.997 | locus YPR141C, strain kar3, hits give low values 0.997 | locus YPR163C, strain tif3, hits give low values 1 | locus YPR167C, strain met16, hits give low values 1 | strain wtn01, hits give low values 0.987

O=c1[nH]c2ccccc2c2ccccc12
inactive: [1] 1.04 | [2] 1 | [26] 0.983 | [3] 1.01 | [4] 0.987 | [5] 0.979 | [6] 0.975 | [7] 0.967 | [8] 1.01 | [27] 0.983 | [9] 0.945
active: [24] 0.779

O=c1[nH]c2cccnc2[nH]c1=O
inactive: [11] 0.999 | [12] 1.02 | [13] 1.01 | [26] 0.995 | [14] 1 | [15] 1.01 | [16] 0.997 | [17] 1.03 | locus YHR087W, strain rtc3, hits give low values 1 | [18] 0.992 | [19] 1.01 | locus YJR075W, strain HOC1, hits give low values 0.969 | [20] 0.995 | [21] 1 | locus YLR058C, strain SHM2 (second series), hits give low values 1 | locus YLR085C, strain ARP6, hits give low values 1.01 | [22] 0.979 | locus YML094W, strain GIM5, hits give low values 1.02 | locus YMR219W, strain ESC1, hits give low values 1.03 | [23] 1.01 | [24] 1.04 | locus YNL298W, strain CLA4 (second series), hits give low values 1.04 | [27] 0.998 | locus YNR030W, strain Alg12, hits give low values 1.01 | [10] 0.965 | [25] 1.01 | locus YPR135W, strain CTF4, hits give low values 1.06
